# Data: the supplement of paper PMC10646978
# ± gives the standard deviation.
# How the values were obtained:
# Details in all cases: modulator concentration 10 µM
# [1] = tested on: RAW-Dual (murine macrophage reporter line); assay: NF-kB reporter (SEAP) activity fold change vs agonist alone; higher = enhanced NF-kB activity
# Procedure, shortened: (§1)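 RAW-Dual murine macrophage reporter cells were seeded at 50 000 per well in 384-well plates and pre-incubated 1 hour at 37 °C with compound pin-transferred to 10 μM final. After 1 hour, a PRR agonist was added and cells incubated overnight. Supernatant NF-κB (SEAP, QUANTI-Blue, 620 nm absorbance) and IRF (Lucia luciferase, QUANTI-Luc, luminescence) signals were divided by the mean agonist-only control on the same plate to give fold change. Two replicate plates were averaged, with errors by propagation.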
# [2] = tested on: RAW-Dual (murine macrophage reporter line); assay: IRF reporter (Lucia luciferase) activity fold change vs agonist alone; higher = enhanced IRF activity
# Procedure, shortened: as §1
# [3] = tested on: RAW-Dual (murine macrophage reporter line); assay: viability score (confluency relative to resting cells, overnight) (fraction); higher = more viable, active = viable (0.7 or more)
# Procedure, shortened: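 RAW-Dual macrophages in 384-well plates were treated overnight with compound at 10 μM final. IncuCyte imaging recorded confluency, and IncuCyte software built two confluency masks across every imaged well. The viability score expresses confluency relative to resting cells and was judged against a cutoff, which a compound met only if both masks exceeded 70% of resting cells.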
# [4] = agonist: CpG ODN 1826 0.5 ug/mL
Compound,"NF-kB reporter [1, 4]",NF-kB reporter ([1]; agonist: LPS 0.1 ug/mL),NF-kB reporter ([1]; agonist: MPLA […]),IRF reporter ([2]; agonist: 3'3'-cGAMP 10 ug/mL),IRF reporter ([2]; agonist: LPS 0.1 ug/mL),IRF reporter ([2]; agonist: MPLA […]),viability score [3]
N#Cc1c(N=Cc2ccc(Cl)cc2)sc2c1CCCC2,0.912 ± 0.16,1.01 ± 0.21,0.89 ± 0.068,0.915 ± 0.031,1.17 ± 0.21,1.21 ± 0.12,1 (active)
Cc1cncc(CN2CCC(=C3c4ccc(Cl)cc4CCc4cccnc43)CC2)c1.O=C(O)/C=C/C(=O)O,1.46 ± 0.14,1.19 ± 0.096,1.73 ± 0.23,0.931 ± 0.097,0.799 ± 0.092,1.29 ± 0.16,1 (active)
COc1ccc(C(=O)NCCOc2cc(C)cc(C)c2)cc1OC,1.48 ± 0.12,1 ± 0.056,0.827 ± 0.062,1.02 ± 0.045,1.42 ± 0.19,1.03 ± 0.21,1.01 (active)
COC(=O)Nc1nc2cc(C(=O)c3cccs3)ccc2[nH]1 [Prestw-100],2.4 ± 0.14,1.31 ± 0.094,1.98 ± 0.13,0.101 ± 0.0035,1.86 ± 0.18,2.05 ± 0.19,0.715 (active)
NS(=O)(=O)C#Cc1ccccc1,0.0641 ± 0.011,0.0588 ± 0.0047,0.159 ± 0.013,0.0153 ± 0.0016,0.0325 ± 0.0031,0.0392 ± 0.0098,0.7 (active)
COc1ccccc1OCCOCCOc1cccc(Br)c1,0.883 ± 0.14,1.05 ± 0.12,0.945 ± 0.087,1.05 ± 0.044,1.27 ± 0.29,1.36 ± 0.24,0.802 (active)
NC(=O)c1cc(NC(=O)c2ccc(Cl)c(Cl)c2)cc(C(N)=O)c1,1.15 ± 0.073,1.04 ± 0.13,1.01 ± 0.048,0.88 ± 0.032,0.943 ± 0.048,0.964 ± 0.096,0.997 (active)
O=C(Nc1ccc(S(=O)(=O)Nc2ccc(F)cc2)cc1)C(F)(F)F,0.992 ± 0.11,1.03 ± 0.069,0.93 ± 0.061,1.12 ± 0.027,1.37 ± 0.22,1.14 ± 0.098,1.01 (active)
COCCNCCOc1ccccc1C(C)C,0.767 ± 0.12,1.03 ± 0.084,0.899 ± 0.069,0.895 ± 0.031,1.32 ± 0.26,1.26 ± 0.18,0.554 (inactive)
O=C(NCCN1CCN(c2ccc(Cl)cc2)CC1)c1ccncc1,0.974 ± 0.076,0.99 ± 0.076,1.01 ± 0.027,1.01 ± 0.053,1.02 ± 0.081,0.986 ± 0.097,0.998 (active)
